Test results as given in paper PMC13494018.

B1: design_618_d4ffd631-0ea2-432e-ba0f-bd3d6297b2a0_2021_dldesign_0_cycle1_af2pred (protein)
chain: AALAAQGRAIARTMRIAVLNAATAAEAAAIADTFGTTLLNLADLASPEEQRAIVEATRAEAEEVAAENPEAGAAVAATAERLRAHVEA
B2: design_618_d4ffd631-0ea2-432e-ba0f-bd3d6297b2a0_719_dldesign_0_cycle1_af2pred (protein)
chain: AAALAEVQEKALEAAKKASELAREARKAGDEEKAKKFEELMNTLMSAAGAAAQDLEAAKEKIDKAIKEIEELAKN
B3: design_618_d4ffd631-0ea2-432e-ba0f-bd3d6297b2a0_1177_dldesign_0_cycle1_af2pred (protein)
chain: AQATLASAQALTNAAETALKTSPEYAPLALQLAQQGIELAKQAAKEGAKEDPATAKEAKEVQKKAEEVAKQAQKILA
B4: design_618_d4ffd631-0ea2-432e-ba0f-bd3d6297b2a0_2173_dldesign_0_cycle1_af2pred (protein)
chain: SSAKEKAKKLAEEAKKIADKAIAQAKALAADKGAANAVLLDAIKELSELAKKAYALDPAYADKINAYAQELVKQMAAIAG
B5: design_618_d4ffd631-0ea2-432e-ba0f-bd3d6297b2a0_442_dldesign_0_cycle1_af2pred (protein)
chain: AAATRATADAALAELERVGEVAVTVAKSALEAGFSKETALKIGTSLVENVVTGATAAVADDPAAQARIRAAGERIKEEIRKAL
B6: design_618_d4ffd631-0ea2-432e-ba0f-bd3d6297b2a0_2000_dldesign_0_cycle1_af2pred (protein)
chain: RAAAVEAALAYARAVAETDASLEAARAAFERAKALLPEAPEAAGTLAGAALVAGSNPALGERLFAAGAARAA
B7: design_618_d4ffd631-0ea2-432e-ba0f-bd3d6297b2a0_729_dldesign_0_cycle1_af2pred (protein)
chain: AKEEVVEQAKQVAEAALALAKQVSPEWEKKAKEALELVEKAKEGNLEEAQKVAGEVMRIAAEVLAAYTAKQA
B8: design_618_d4ffd631-0ea2-432e-ba0f-bd3d6297b2a0_1565_dldesign_0_cycle1_af2pred (protein)
chain: MEEELKKIEEVKELGKKIGEELAKKILEYAKENASLPIEEILRKMVEMTREAVEKIYKLIPSELAEIGARIVWGAGSQAMIQGVRLIG
B9: design_618_d4ffd631-0ea2-432e-ba0f-bd3d6297b2a0_2461_dldesign_0_cycle1_af2pred (protein)
chain: STAFFQEATKLIEEAGEVANRVPEVAPLANKAITAASKAMLAAAQGNEAAAKAYFDEAKKLLEEAKKKAKELLE
B10: design_618_d4ffd631-0ea2-432e-ba0f-bd3d6297b2a0_1320_dldesign_0_cycle1_af2pred (protein)
chain: AAAEAAAAAVRAATAAGVARVEALAAAAGDAEVAALARAEAARIREVGAVLEEIARATGPFGGEVGLKSVATVTANAEARIAEAA
B11: design_618_d4ffd631-0ea2-432e-ba0f-bd3d6297b2a0_955_dldesign_0_cycle1_af2pred (protein)
chain: AAASEIMAKFAAGVAKNVAAVLKEDPEKGIEVGKKLAEIILAADPQAGAKLAQAFAEYVKKYAPLIPADKKAAAEAYFNALAEKGA
B12: design_618_d4ffd631-0ea2-432e-ba0f-bd3d6297b2a0_2235_dldesign_0_cycle1_af2pred (protein)
chain: EEDEKILESAKKMKEVAKDLAEYAKTSTAEVAKIAANSAEALARILKETAKESKKKEEIEKLAKEAEEYAKEAKETAKKK
B13: design_619_5728adc2-0aea-404f-92dd-a4575c53f550_130_dldesign_0_cycle1_af2pred (protein)
chain: DELFARLEELARALVEEAAKRSPELADIILESYEEGKKIAEELGFGPVTAIAIAAALALRRDPEAGALLRQVFVEVARAAIEAQ
B14: design_619_5728adc2-0aea-404f-92dd-a4575c53f550_189_dldesign_0_cycle1_af2pred (protein)
chain: DPATVRGLAAMAALALQAGVTGGPEVGAANLRNVAKLAAARGTPEAAEIAKKAEEAAKEADNPEKVKEYQAYFEEIAKA
B15: design_618_d4ffd631-0ea2-432e-ba0f-bd3d6297b2a0_2465_dldesign_0_cycle1_af2pred (protein)
chain: AAAAQAAAILAAAQQGINDTTALLEKYKDVATPETVALFNKALAYFSKAAALALRGTQPAEAAAALAKGQEEAKKGEELLKKEVE
B16: design_618_d4ffd631-0ea2-432e-ba0f-bd3d6297b2a0_848_dldesign_0_cycle1_af2pred (protein)
chain: MERAISLGKAAAVAGIAGSTAALKNIVKTIAKLSPEEAKKAAEVAAKEIIKAPNAKEMLKAAADAAKEVGTESGKAAAEVFEKAAKKA
B17: design_619_5728adc2-0aea-404f-92dd-a4575c53f550_175_dldesign_0_cycle1_af2pred (protein)
chain: AAAQQQAIGNAAIRTADIAMATAKKLIKEDPAKGKEVAEQAVGILEGAAKAAPSTAATLLAEAKKVKEETEKAIKEA
B18: design_619_5728adc2-0aea-404f-92dd-a4575c53f550_103_dldesign_0_cycle1_af2pred (protein)
chain: SEAERYAEAAKKLAQVAKDIAAAFPANPELKKEAEKAKKYAEKAEKLVKEGGSAEEVLKEYEKARAALARATKLAIAA
B19: design_618_d4ffd631-0ea2-432e-ba0f-bd3d6297b2a0_1130_dldesign_0_cycle1_af2pred (protein)
chain: AEAVAKAALTSAKNLAEMAIRLAESGEKLEEAKKALEVAKAMAEQAEKLNPKYGKEAKAAVEKAEKKLKEAE
B20: design_618_d4ffd631-0ea2-432e-ba0f-bd3d6297b2a0_1622_dldesign_0_cycle1_af2pred (protein)
chain: SKEEREKIYKEALKNLEKMGTLLLDLAAQGSAADVAAAKAAIEEAKKLIEEAKKANPEEAKKLAKEAHDILSKALAAVSKSVIA
B21: design_618_d4ffd631-0ea2-432e-ba0f-bd3d6297b2a0_776_dldesign_0_cycle1_af2pred (protein)
chain: GAEEELKKAEEMGEIAESIAKQAAKASGSKEAKELLKKAKELVKKAKENAKDKEKIKELLKELSRLAGQAAKQLIAALK
B22: design_618_d4ffd631-0ea2-432e-ba0f-bd3d6297b2a0_2243_dldesign_0_cycle1_af2pred (protein)
chain: AAAAATALAKATAEALVRSAERGNAETARKLAEVAKGLAEGEAAAGDEEAAKAAAEAAKKIEAIAKEKAA
B23: design_618_d4ffd631-0ea2-432e-ba0f-bd3d6297b2a0_2266_dldesign_0_cycle1_af2pred (protein)
chain: SADVELGKEKGKELAEKIKEAAKKGLKAGDPEAAGKEMNKIVQEAIKFAATLSPEAASVLLSIVIETAKEESAKLKAA
B24: design_618_d4ffd631-0ea2-432e-ba0f-bd3d6297b2a0_1624_dldesign_0_cycle1_af2pred (protein)
chain: MKAEVEALREQVSKAVNAATKAGSAAALKDGLASSQKLSEVMEEVGELVKKGNEATKKGEYEEALKYYQKAIEIATDAKAYFEKVAAA
B25: design_618_d4ffd631-0ea2-432e-ba0f-bd3d6297b2a0_2309_dldesign_0_cycle1_af2pred (protein)
chain: AGLEIANKALQLAAEATAALKAAAKGTAAEVEALAKKYLDEAKKLKEQATTPQAKAAANIAISAVTTAKKAALAAVA
B26: design_618_d4ffd631-0ea2-432e-ba0f-bd3d6297b2a0_1447_dldesign_0_cycle1_af2pred (protein)
chain: MQGHIDRLNRGAEAALAAAESGEITEEQARIIRNGAMIAYDAAEAYEKTTRAAELLQTTPEGREEGGKILRELAEKMLARAKELL
B27: design_618_d4ffd631-0ea2-432e-ba0f-bd3d6297b2a0_1745_dldesign_0_cycle1_af2pred (protein)
chain: SAARLAEQRARAAELRERAEEALKRAEQVEKKNPAAGAAVRALVRQALRQVELGLADPENAERYLDSARRNLEVAQGIIDATL
B28: design_619_5728adc2-0aea-404f-92dd-a4575c53f550_74_dldesign_0_cycle1_af2pred (protein)
chain: DLDAVIATGMLALGKANAALAAARAGTATAAELEAAAAEAEAAAALAAALAAQSSTMAWLAAQLKKAAAELRAAAAKLKA
B29: design_618_d4ffd631-0ea2-432e-ba0f-bd3d6297b2a0_931_dldesign_0_cycle1_af2pred (protein)
chain: AAAAEAALARAVAVLGRAFQQAVASPDLAEADALLDAGLAEALAITAADPEAAAAVRRLAAQMRAKVRELVS
B30: design_618_d4ffd631-0ea2-432e-ba0f-bd3d6297b2a0_687_dldesign_0_cycle1_af2pred (protein)
chain: AAAQQLAVQSATAFARQAIAAAQAALELAKADPSAKEEIERLLNQARASLQNALLVGQSSPEAAAIAQEAQATVEKLAAETAKAAAA
B31: design_619_5728adc2-0aea-404f-92dd-a4575c53f550_132_dldesign_0_cycle1_af2pred (protein)
chain: AEAAAALAAAMRAATDAAVAEAATGTGEGIAKALHVANLARAAAEANPETAAEHRAYAERALAAAKAAQAAAIAAA
B32: design_618_d4ffd631-0ea2-432e-ba0f-bd3d6297b2a0_800_dldesign_0_cycle1_af2pred (protein)
chain: MSEAAKEVAELAEYVSKQAKEAGNEEAAKLAKEGAELAKEGAKDPSTAGEKIAEALKLYIQASQQLVAYQQA
B33: design_618_d4ffd631-0ea2-432e-ba0f-bd3d6297b2a0_1274_dldesign_0_cycle1_af2pred (protein)
chain: MSPEEAKAQAEELAKQAKENKAKALATVADPAKAGEHIVQIAKNAAALQRIAAEVPEVAAYAKAKAREASKYLAEASTAAAAA
B34: design_618_d4ffd631-0ea2-432e-ba0f-bd3d6297b2a0_1628_dldesign_0_cycle1_af2pred (protein)
chain: AAQAQADQITKAAAEAAIKSAKAMVDINLESARKLAEVAADLGKAAPATAAEIKAAAKAVIEEADKKEAEKA
B35: design_618_d4ffd631-0ea2-432e-ba0f-bd3d6297b2a0_2296_dldesign_0_cycle1_af2pred (protein)
chain: DKYATEAKKYAEEAEKLAKEAKKEAKKVGEAAKELAKQAEAAAKTAKIAAEGAEAATDPAARALALKVAEQAYKQAKKLLKEIKKL
B36: design_618_d4ffd631-0ea2-432e-ba0f-bd3d6297b2a0_941_dldesign_0_cycle1_af2pred (protein)
chain: SEEVKKALEEVEKLLDEAIKAAKAGDIGTAAVLLAKAAAIADKAHPEAGAVIRQGLAEAIAAAADPEKAAKVIEEAREKVKKILEA
B37: design_618_d4ffd631-0ea2-432e-ba0f-bd3d6297b2a0_472_dldesign_0_cycle1_af2pred (protein)
chain: MNEAQRIAAARGAARVAAAAAEKDPALGKAILAGAAATFADSPAALKALAATAREEAEKASPEAGAALKAAAAEVEAAAA
B38: design_619_5728adc2-0aea-404f-92dd-a4575c53f550_149_dldesign_0_cycle1_af2pred (protein)
chain: SPAQEAARAEADRAAEAIAAFAKQIAAAASPELAKEVLAAAEKAAAALAAAKELPAEEARAATDAVWAAANRAAAAAMRQVLAQTT

Each binder was assayed against CD276, Q5ZPR3.
CD276, Q5ZPR3, sequence (Q5ZPR3 whole entry): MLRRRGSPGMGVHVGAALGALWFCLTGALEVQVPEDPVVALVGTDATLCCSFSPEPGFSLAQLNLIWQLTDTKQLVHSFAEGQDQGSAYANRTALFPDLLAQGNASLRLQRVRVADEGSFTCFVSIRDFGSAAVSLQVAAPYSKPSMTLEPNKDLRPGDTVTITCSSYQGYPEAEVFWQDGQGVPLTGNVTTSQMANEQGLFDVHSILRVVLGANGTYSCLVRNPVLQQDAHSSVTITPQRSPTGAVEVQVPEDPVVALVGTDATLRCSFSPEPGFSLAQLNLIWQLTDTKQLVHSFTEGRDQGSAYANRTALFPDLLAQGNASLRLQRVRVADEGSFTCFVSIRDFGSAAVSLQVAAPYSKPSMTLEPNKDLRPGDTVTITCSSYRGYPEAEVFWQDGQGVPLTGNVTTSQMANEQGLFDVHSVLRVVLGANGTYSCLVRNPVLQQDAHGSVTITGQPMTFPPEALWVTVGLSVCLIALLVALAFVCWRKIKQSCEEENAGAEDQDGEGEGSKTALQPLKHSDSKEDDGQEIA

Binding in a display sort, inactive:
B1 not found, B2 not found, B3 not found, B4 not found, B5 not found, B6 not found, B7 not found, B8 not found, B9 not found, B10 not found, B11 not found, B12 not found, B13 not found, B14 not found, B15 not found, B16 not found, B17 not found, B18 not found, B19 not found, B20 not found, B21 not found, B22 not found, B23 not found, B24 not found, B25 not found, B26 not found, B27 not found, B28 not found, B29 not found, B30 not found, B31 not found, B32 not found, B33 not found, B34 not found, B35 not found, B36 not found, B37 not found, B38 not found
